The values below come from PubChem BioAssay (Tox21).

Structures are written as SMILES. Results filed as inconclusive are left out. Entries that show only a call come without a potency. The source made the active and inactive calls. The call rests on the fitted dose curve; in most records, active means well fitted cell-killing curve with a large enough effect in the repeat runs; inconclusive means weak or mixed curves, or effect the other way; inactive means flat fitted curve, though single readings scatter.
Potency means the concentration at half of the fitted maximal effect.

This assay in a line: qHTS RealTime-Glo MT Cell Viability Assay in HEK293 cells - 32 hour (AID 1224868). Further: nearly all actives have a fitted effect of over 50% in size. As to conditions: RealTime-Glo luminescence; series mostly up to 76.8 µM. An excerpt: National Center for Advancing Translational Sciences [NCATS]
NIH Chemical Genomics Center [NCGC]
U.S. Environmental Protection Agency [EPA]
National Institutes of Environmental Health Sciences [NIEHS]
National Toxicology Program [NTP]
U.S. Food and Drug Administration [FDA]
Measure of cell viability is critical in the cell-base assay. Analysis of cell viability is necessary for the characterization of cell responses to cytotoxic drugs and environmental stress. A RealTime-Glo MT Cell Viability Assay to monitor cell viability in real time of continues cell culture during 40 hours of compound treatment was used to screen Tox21 10K library compounds in Hek293 cells. The RealTime-Glo MT Cell Viability Assay is a nonlytic, homogeneous, bioluminescent method to measure cell viability in real time using a simple, plate-based method. The assay involves adding NanoLuc luciferase and a cell-permeant prosubstrate to cells in culture. Viable cells reduce the proprietary prosubstrate to generate a substrate for NanoLuc luciferase. This substrate diffuses from cells into the surrounding culture medium, where it is rapidly used by the NanoLuc Enzyme to produce a luminescent signal. The signal correlates with the number of viable cells, making the assay well suited for cytotoxicity studies.
Tox21 Assay Protocol Summary:
The mixture of Hek293 cell suspension and reagents were dispensed at 600cells/6 ul/well in 1536-well tissue culture treated black solid bottom plates using a Multidrop dispenser. After the assay plates were incubated at a 37 C/5% CO2 incubator for 5 hours, 23 nL of compounds dissolved in DMSO, positive and negative controls was transferred to the assay plate by a pintool work station. The plates were incubated at 37 C for 40 hours. The luminescence intensity were measured at 0h, 8h, 16h, 24h, 32h and 40h time points using ViewLux plate reader during compound treatment.
Take `ON(Cc1ccccc1)Cc1ccccc1`: the Potency entry is “inactive”.

Take `Cc1occc1C(=O)Nc1ccc(C(=O)N2CCC(F)(F)/C(=C\C(=O)N3CCC(N4CCCCC4)CC3)c3ccccc32)cc1`: the Potency is 10.8 µM (active).

Take `O=C(O)C(Cc1cc(I)c(O)c(I)c1)c1ccccc1` (stereo not given): the Potency result is “inactive”.

Consider `CC(C)(O)c1ccccc1CC[C@@H](SCC1(CC(=O)O)CC1)c1cccc(/C=C/c2ccc3ccc(Cl)cc3n2)c1`, for which the Potency result is “inactive”.

For `C=CC(=C)CCCC(C)(C)OC(C)=O`, the Potency result is “inactive”.

Take `C[N+]1(C)CCC(=C(c2ccccc2)c2ccccc2)CC1`: the Potency result is “inactive”.

As for `C/C=C/C=C/CCCCCCCO`, the Potency entry was “inactive”.

In the case of `CCC(C)=O`, the Potency result is “inactive”.

In the case of `O=C(CCCCCCC(=O)Nc1ccccc1)NO`, the Potency is 2.39 µM (active).

With `CC(=O)Nc1ccccc1C`, the Potency entry was “inactive”.

For the molecule `O=S(=O)(c1ccccc1)c1ccc(Cl)cc1`, the Potency entry is “inactive”.

With `O=C1OCCN1/N=C/c1ccc([N+](=O)[O-])o1`, the Potency result was “inactive”.

For `C[C@@H]1C[C@H]2[C@@H]3CCC4=CC(=O)C=C[C@]4(C)[C@@]3(F)[C@@H](O)C[C@]2(C)[C@H]1C(=O)CO`, the Potency entry was “inactive”.

For `CCCCCCCC/C=C\CCCCCCCC(=O)OC(CO)CO`, the Potency entry was “inactive”.

For the molecule `COc1cc2c(N3CCN(C(=O)Nc4ccc(OC(C)C)cc4)CC3)ncnc2cc1OCCCN1CCCCC1`, the Potency was 9.52 µM (active).

Turning to `O=S1OCCO1`, the Potency entry is “inactive”.

Regarding `CCCCCC=CCC=CCCCCCCCC(=O)OCC`, the Potency entry was “inactive”.

Take `CCc1c2c(nc3ccc(OC(=O)N4CCC(N5CCCCC5)CC4)cc13)-c1cc3c(c(=O)n1C2)COC(=O)[C@]3(O)CC`: the Potency was 2.68 µM (active).

For `c1cnc2c(n1)CCCC2`, the Potency entry was “inactive”.

Regarding `O=C(c1ccc(O)cc1)c1ccc(Cl)cc1`, the Potency is 25.1 µM (active).

`OCCSc1ccccc1`: the Potency entry was “inactive”.

Turning to `CCCCCCCC/C=C\CCCCCCCC(=O)OC`, the Potency entry was “inactive”.

With `O=C(Nc1ccc([N+](=O)[O-])cc1)Nc1ccc([N+](=O)[O-])cc1`, the Potency is 7.56 µM (active).

Consider `OC(CCCN1CCCCC1)(c1ccccc1)c1ccccc1`, for which the Potency entry was “inactive”.

On to `Cc1oc(C)c(C(=O)Nc2ccccc2)c1C`, for which the Potency is 24.5 µM (active).

For `CC(=O)N(c1onc(C)c1C)S(=O)(=O)c1ccc(N)cc1`, the Potency result was “inactive”.

On to `CC(=O)Oc1ccc(C(=C2CCCCC2)c2ccc(OC(C)=O)cc2)cc1`, for which the Potency entry was “inactive”.

Consider `C[N+](C)(C)CCOC(N)=O`, for which the Potency result is “inactive”.

Consider `Cc1cc(S(=O)(=O)O)ccc1N=Nc1c(O)ccc2ccccc12`, for which the Potency entry was “inactive”.

For the molecule `O=C(CCC1CCN(Cc2ccccc2)CC1)c1ccc2c(c1)NCCCC2`, the Potency was 8.49 µM (active).

As for `OC/C(Br)=C(\Br)CO`, the Potency entry is “inactive”.

As for `Cc1nc2ccccc2s1`, the Potency result is “inactive”.

In the case of `CCOC(=O)CC(=O)C(=O)OCC`, the Potency is 49 µM (active).

On to `Cc1cc(C(=C2C=CC(=Nc3ccc(S(=O)(=O)O)cc3S(=O)(=O)O)C=C2)c2ccc(Nc3ccc(S(=O)(=O)O)cc3)cc2)ccc1N`, for which the Potency entry was “inactive”.

For `Nc1ccc(S(=O)(=O)O)c(N)c1`, the Potency result was “inactive”.

For `CCCOC(=O)c1ccc(C(=O)OCCC)nc1`, the Potency entry is “inactive”.

For the molecule `CC(N)CN` (stereo not given), the Potency result is “inactive”.

Take `Oc1cc(O)c(Cl)cc1Cl`: the Potency entry was “inactive”.

On to `CC[C@H](NC(=O)c1cc(F)ccc1NS(=O)(=O)c1cccc2cccnc12)c1ccccc1`, for which the Potency result was “inactive”.

Turning to `O=C(O)c1c(O)c(-c2ccccc2)nc2ccccc12`, the Potency entry is “inactive”.
